From PubChem BioAssay
Inconclusive results are not listed. Activity calls are given as the source filed them. Unless noted, how the calls were made is not given here.

Tests used:
[1] = yeast TOR pathway RPL19A-GFP modulators, primary screen, cell-based, S. cerevisiae, multiplex flow cytometry (AID 1862; in the data active means percent of DMSO control GFP below about 86%;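 further: lower values mimic rapamycin by blocking the RPL19A rise seen in DMSO cells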); settings: S. cerevisiae RPL19A-GFP strain, flow cytometry fluorescence, 3 h; at 10 µM; stronger effect = lower value
[2] = modulators of MEP2-GFP levels in yeast, primary screen, S. cerevisiae, multiplex flow cytometry (AID 1867;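 active means GFP response, as percent of the DMSO control, above the screen-wide mean plus 3 SD, about 139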;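 further: median GFP channel fluorescence of barcode-gated MEP2-GFP cells measured by flow cytometry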); settings: S. cerevisiae MEP2-GFP strain, 3 h, at 10 µM, stronger effect = higher value
[3] = modulators of CIT2-GFP expression in yeast, primary screen, S. cerevisiae, GFP fusion, multiplex flow cytometry (AID 1870;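 active means percent response above a set limit, the screen-wide mean plus 3 SD, cut at about 130% in these data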;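 further: barcoded CIT2-GFP strain pooled with four other GFP strains with rapamycin as positive control; median GFP fluorescence per well over plate mean of DMSO wells so 100% = DMSO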); settings: 3 h, at 10 µM, stronger effect = higher value
[4] = modulators of LAP4-GFP expression in yeast, primary screen, S. cerevisiae, multiplex flow cytometry (AID 1873;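 active means GFP signal, as percent of the solvent control, above the screen mean plus 3 SD, about 149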); settings: 3 h, at 10 µM, stronger effect = higher value
[5] = inhibitors of CD8+ T cell-vesicle binding, pilot screen, LFA-1/ICAM-1 modulator project, MLPCN validation set, flow cytometry (AID 2523;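 active means response below a set limit, under 55% cells CD8-positive and vesicle-bound, and CD8 cells' 90th-percentile brightness under 279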;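 on vesicle binding response: mean PE anti-B7-1 fluorescence of CD8+ cells relative to row control; 100% = QL9-loaded vesicles with DMSO vehicle in the same plate row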); settings: 2C mouse CD8+ T cells, at 7 µM, stronger effect = lower value; double positive events: measured here: CD8+/vesicle+ event percentage
[6] = target: Integrin beta-1 (Homo sapiens) + Integrin alpha-4 (Homo sapiens) (UniProt P13612+P05556); test: inhibition of HUTS-21 binding to VLA-4, pilot screen, VLA-4 allosteric modulator project, U937 cells, HUTS-21 mAb, flow cytometry, validation set (AID 2674;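 active means inhibition above 50%, about 3 SD of the validation set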;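 further: antibody binding induced by the VLA-4 ligand LDV present at three times its Kd; 0% = LDV ligand with antibody and no compound and 100% = antibody without LDV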); settings: HUTS-21 LIBS mAb binding, at 6.7 µM, stronger effect = higher value
[7] = superoxide lowering in aged yeast cells, pilot screen, validation compound set (AID 2706;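 active means superoxide response below 65% of plate, a cut near 3 SD across the whole screen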;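 further: yeast exposed to compound for one week at 30 degrees C before staining; 100% = mean of all compound wells on the same plate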); settings: S. cerevisiae aging, superoxide DHE fluorescence; at 10 µM; stronger effect = lower value
[8] = target: Beta-adrenergic receptor kinase 1 (Homo sapiens) (UniProt P25098); test: GRK2 binders displacing RNA aptamer, biochemical, validation, human GRK2, bead flow cytometry (AID 488806;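 active means aptamer binding inhibition above 30%, about 3 SD of noise from non-fluorescent compounds; inactive means inhibition at or below 30%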); settings: bead-bound GRK2, FAM-aptamer displacement, at 10 µM, stronger effect = higher value
[9] = target: AP-2 complex subunit beta (Homo sapiens) (UniProt P63010); test: inhibitors of arrestin peptide binding to AP2, pilot screen, biochemical, validation set, GST-AP2 beads, flow cytometry (AID 504541;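 active means inhibition above 54%, about 3 SD of non-fluorescent compounds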;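 further: AP2 carries R879A mutation and is captured from E. coli lysate; bead-bound FITC arrestin peptide fluorescence measuring arrestin peptide binding to AP2; 0% = DMSO wells and 100% = excess unlabeled arrestin peptide control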); settings: FITC arrestin peptide, at 10 µM, stronger effect = higher value
[10] = yeast V-ATPase proton transport modulators, S. cerevisiae, pHLuorin, HTS validation (AID 504600; in the data active means response above about 15%;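 further: plate controls were DMSO for no effect and reference compound for full effect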); settings: S. cerevisiae pHLuorin cytosolic pH, at 10 µM, stronger effect = higher value
[11] = test system: anti-desmoglein-3 scFv antibody binding to human DSG3; test: inhibitors of anti-DSG3 scFv binding to DSG3, pilot screen, biochemical, validation compound set, bead-based, flow cytometry (AID 588368;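 active means binding below the plate cutoff, the plate median minus 3 SD, with a reading above zero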;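 further: signal is the median channel fluorescence of bead-bound GFP antibody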); settings: Protein G beads, DSG3-Fc, scFv-GFP binding, at 10 µM, stronger effect = lower value
[12] = test system: Botulinum neurotoxin type F light chain protease (Clostridium botulinum); test: Botulinum neurotoxin type F light chain protease inhibition, multiplex microsphere flow cytometry, validation set (AID 588459); settings: multiplex microsphere protease substrate cleavage assay, at 10 µM, stronger effect = higher value
[13] = target: Botulinum neurotoxin type A (Clostridium botulinum) (UniProt P0DPI0); test: BoNT/A light chain protease inhibitors, biochemical, multiplex microsphere flow cytometry, validation set (AID 588460); settings: at 10 µM, stronger effect = higher value
[14] = target: Lethal factor (Bacillus anthracis) (UniProt P15917); test: Lethal factor protease inhibitors, Bacillus anthracis, multiplex microsphere cleavage assay, validation set (AID 588461); settings: flow cytometry, at 10 µM, stronger effect = higher value
[15] = inhibitors of fungal efflux pumps CDR1, CDR2, MDR1, pilot screen, validation compound set, multiplex, phenotypic (AID 588506;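 active means efflux inhibition above 0.42, the validation set average plus 4 SD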;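 further: Nile Red retained in cells so higher fluorescence means more efflux inhibition; 0 = negative control wells and 1 = enniatin B 25 µM full block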); settings: S. cerevisiae pump-expressing triplex, Nile Red efflux flow cytometry; at 10 µM; stronger effect = higher value
[16] = target: ATP-binding cassette sub-family B member 6 (Homo sapiens) (UniProt Q9NP58); test: ABCB6 transporter inhibitors, pilot screen, K562-ABCB6 cells, flow cytometry, validation set (AID 588550;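 active means inhibition above the screen-wide mean plus 3 SD, about 51%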;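 further: 0% = DMSO wells and 100% = benzethonium chloride 70 µM positive control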); settings: K562-ABCB6 porphyrin accumulation, 1 h, at 10 µM, stronger effect = higher value
[17] = promoters of myeloid differentiation in arrested cells, primary screen, cell-based, GFP/MAC1 double positive, flow cytometry, validation set (AID 588685;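 active means differentiation response of at least 50%, scaled between solvent and reference control, from cells with both markers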;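 further: compound exposure lasts four days before antibody staining and flow analysis; 0% = DMSO wells and 100% = 5 µM fulvestrant positive control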); settings: ER-HoxA9 marrow cells, stronger effect = higher value

Sequence of Lethal factor (Bacillus anthracis) (P15917 whole entry, looked up): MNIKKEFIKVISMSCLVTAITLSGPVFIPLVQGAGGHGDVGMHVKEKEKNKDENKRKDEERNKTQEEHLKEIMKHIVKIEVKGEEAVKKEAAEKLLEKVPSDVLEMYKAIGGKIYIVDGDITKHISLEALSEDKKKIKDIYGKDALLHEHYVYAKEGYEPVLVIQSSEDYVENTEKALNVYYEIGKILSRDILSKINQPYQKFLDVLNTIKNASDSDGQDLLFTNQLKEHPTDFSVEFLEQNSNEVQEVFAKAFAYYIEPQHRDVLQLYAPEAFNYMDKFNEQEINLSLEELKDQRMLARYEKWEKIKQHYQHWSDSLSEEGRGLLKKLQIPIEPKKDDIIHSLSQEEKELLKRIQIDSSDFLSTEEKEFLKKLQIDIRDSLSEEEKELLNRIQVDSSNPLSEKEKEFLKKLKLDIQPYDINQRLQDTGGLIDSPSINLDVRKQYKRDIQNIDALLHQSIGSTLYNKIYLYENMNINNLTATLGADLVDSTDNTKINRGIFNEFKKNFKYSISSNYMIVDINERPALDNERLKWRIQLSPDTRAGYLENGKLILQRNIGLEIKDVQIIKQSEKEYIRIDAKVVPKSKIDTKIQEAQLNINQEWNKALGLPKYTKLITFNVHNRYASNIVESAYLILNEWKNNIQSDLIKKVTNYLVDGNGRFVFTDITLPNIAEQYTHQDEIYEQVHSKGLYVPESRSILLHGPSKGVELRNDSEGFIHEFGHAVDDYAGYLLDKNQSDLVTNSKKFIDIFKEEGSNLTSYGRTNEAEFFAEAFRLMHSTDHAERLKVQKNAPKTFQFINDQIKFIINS
Sequence of Botulinum neurotoxin type A (Clostridium botulinum) (P0DPI0 whole entry, looked up): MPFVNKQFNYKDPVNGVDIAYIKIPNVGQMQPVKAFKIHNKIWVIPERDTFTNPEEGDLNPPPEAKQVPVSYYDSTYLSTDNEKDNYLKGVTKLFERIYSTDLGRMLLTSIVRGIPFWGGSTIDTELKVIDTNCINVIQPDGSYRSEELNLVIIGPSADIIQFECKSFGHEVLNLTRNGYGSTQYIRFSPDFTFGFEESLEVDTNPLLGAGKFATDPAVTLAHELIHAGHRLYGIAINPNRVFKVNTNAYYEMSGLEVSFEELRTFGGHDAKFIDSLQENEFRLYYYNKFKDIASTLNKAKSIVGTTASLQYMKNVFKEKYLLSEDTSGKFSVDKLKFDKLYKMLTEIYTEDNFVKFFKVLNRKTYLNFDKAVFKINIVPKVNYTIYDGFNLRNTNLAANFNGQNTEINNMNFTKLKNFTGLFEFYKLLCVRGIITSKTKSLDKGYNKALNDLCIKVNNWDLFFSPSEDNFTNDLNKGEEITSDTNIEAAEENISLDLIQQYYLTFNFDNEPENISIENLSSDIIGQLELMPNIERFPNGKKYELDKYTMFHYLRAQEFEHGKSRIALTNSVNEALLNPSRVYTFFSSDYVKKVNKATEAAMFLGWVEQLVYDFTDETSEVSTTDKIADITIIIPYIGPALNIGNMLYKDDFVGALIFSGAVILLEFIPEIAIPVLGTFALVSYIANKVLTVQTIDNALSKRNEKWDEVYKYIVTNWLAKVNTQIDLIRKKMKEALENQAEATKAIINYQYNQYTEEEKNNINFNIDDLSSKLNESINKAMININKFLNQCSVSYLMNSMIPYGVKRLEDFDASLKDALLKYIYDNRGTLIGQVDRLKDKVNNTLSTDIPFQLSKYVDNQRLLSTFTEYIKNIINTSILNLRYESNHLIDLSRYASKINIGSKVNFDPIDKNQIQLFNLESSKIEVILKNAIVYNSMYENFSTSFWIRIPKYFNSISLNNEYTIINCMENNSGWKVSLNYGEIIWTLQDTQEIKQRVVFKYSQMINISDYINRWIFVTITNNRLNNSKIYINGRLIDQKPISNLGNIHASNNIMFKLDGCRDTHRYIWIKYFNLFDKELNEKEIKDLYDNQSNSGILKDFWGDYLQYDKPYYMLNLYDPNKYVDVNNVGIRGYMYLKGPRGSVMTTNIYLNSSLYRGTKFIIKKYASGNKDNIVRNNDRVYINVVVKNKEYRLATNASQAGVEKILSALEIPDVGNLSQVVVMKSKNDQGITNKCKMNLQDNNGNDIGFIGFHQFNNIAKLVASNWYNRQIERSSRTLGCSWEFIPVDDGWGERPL
Sequence of Beta-adrenergic receptor kinase 1 (Homo sapiens) (P25098 whole entry, looked up): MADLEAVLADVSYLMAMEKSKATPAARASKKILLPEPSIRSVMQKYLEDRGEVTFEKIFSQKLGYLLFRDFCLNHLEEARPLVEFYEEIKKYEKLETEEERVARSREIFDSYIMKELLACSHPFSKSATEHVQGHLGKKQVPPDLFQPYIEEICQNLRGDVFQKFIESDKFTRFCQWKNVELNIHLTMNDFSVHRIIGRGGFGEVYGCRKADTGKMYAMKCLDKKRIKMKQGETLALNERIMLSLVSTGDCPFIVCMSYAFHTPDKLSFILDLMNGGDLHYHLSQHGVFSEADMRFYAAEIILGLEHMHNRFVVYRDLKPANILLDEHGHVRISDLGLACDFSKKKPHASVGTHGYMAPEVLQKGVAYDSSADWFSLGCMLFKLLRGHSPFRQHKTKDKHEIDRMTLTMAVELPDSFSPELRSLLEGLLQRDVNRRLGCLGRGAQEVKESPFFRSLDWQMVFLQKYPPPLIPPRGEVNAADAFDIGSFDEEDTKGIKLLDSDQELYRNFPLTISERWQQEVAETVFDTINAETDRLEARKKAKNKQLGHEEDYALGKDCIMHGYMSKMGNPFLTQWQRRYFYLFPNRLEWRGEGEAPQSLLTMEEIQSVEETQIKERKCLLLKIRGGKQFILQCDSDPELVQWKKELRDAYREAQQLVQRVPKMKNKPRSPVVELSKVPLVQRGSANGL
Sequence of AP-2 complex subunit beta (Homo sapiens) (P63010 whole entry, looked up, one chain of several): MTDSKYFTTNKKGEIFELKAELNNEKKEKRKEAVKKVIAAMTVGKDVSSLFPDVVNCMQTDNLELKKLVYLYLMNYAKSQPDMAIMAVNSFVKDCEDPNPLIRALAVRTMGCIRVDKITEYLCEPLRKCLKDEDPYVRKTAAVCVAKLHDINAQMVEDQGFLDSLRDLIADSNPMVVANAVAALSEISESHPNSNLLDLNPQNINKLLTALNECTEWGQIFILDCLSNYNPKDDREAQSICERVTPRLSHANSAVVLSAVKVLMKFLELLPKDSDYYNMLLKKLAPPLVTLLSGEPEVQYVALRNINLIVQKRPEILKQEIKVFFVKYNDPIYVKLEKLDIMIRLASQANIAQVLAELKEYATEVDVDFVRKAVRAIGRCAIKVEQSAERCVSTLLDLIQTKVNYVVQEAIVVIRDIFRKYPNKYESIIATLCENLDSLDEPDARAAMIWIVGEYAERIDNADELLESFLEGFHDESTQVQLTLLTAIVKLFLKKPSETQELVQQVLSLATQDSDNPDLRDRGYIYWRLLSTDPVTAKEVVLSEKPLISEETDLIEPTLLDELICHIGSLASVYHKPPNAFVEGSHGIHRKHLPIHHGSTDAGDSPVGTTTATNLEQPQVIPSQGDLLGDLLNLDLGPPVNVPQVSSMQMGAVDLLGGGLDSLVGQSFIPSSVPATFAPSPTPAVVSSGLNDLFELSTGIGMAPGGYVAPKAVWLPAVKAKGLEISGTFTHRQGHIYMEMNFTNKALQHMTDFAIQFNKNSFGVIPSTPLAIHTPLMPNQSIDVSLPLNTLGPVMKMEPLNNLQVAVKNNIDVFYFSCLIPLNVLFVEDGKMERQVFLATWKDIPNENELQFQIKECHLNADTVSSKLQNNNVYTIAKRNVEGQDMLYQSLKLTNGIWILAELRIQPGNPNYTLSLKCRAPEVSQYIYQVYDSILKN
Sequence of ATP-binding cassette sub-family B member 6 (Homo sapiens) (Q9NP58 whole entry, looked up): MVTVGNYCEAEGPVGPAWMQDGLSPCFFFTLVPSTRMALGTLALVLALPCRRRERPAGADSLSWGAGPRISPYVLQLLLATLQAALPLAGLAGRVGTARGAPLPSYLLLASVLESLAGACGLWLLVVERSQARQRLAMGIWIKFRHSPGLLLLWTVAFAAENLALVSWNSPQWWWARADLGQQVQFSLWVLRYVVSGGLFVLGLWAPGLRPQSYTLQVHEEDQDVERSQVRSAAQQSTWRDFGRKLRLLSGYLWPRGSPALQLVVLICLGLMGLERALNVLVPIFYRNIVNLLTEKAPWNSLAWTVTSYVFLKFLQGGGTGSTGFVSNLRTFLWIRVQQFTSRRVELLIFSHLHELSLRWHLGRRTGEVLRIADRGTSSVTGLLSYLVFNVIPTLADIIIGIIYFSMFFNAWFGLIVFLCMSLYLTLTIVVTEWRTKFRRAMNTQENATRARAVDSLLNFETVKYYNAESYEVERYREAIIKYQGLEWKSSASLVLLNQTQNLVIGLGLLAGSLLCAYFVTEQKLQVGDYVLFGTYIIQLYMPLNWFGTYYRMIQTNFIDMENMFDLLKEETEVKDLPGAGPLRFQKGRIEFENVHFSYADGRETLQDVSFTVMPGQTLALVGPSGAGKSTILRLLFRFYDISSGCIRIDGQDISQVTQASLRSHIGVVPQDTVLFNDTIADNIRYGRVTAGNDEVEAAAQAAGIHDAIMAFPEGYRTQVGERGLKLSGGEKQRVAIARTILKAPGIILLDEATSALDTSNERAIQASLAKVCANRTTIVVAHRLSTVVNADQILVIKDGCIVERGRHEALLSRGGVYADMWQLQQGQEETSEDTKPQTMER

Compound: Cc1ccc2c(c1)C1CN(C)CCC1N2C(=O)Nc1cccc(Cl)c1 (stereo not drawn)
- percent of DMSO control GFP [1]: 99.5% (inactive)
- GFP response vs DMSO [2]: 102% (inactive)
- percent response of DMSO control [3]: 109% (inactive)
- GFP response vs DMSO [4]: 95.4% (inactive)
- double positive events [5]: 56.9%
- vesicle binding response [5]: 242% (inactive)
- inhibition [6]: 30.5% (inactive)
- superoxide response (% of plate) [7]: 93.4% (inactive)
- aptamer binding inhibition [8]: -3% (inactive)
- inhibition [9]: 27.7% (inactive)
- response [10]: -6.89% (inactive)
- binding (% of control) [11]: 102% (inactive)
- inhibition [12]: -0.9% (inactive)
- inhibition [13]: -0.1% (inactive)
- inhibition [14]: 0% (inactive)
- efflux inhibition (fraction of control) [15]: -0.09 (inactive)
- inhibition [16]: 4% (inactive)
- differentiation response [17]: -18% (inactive)

Compound: NCC1(c2ccc3c(c2)OCCO3)CCCC1
- percent of DMSO control GFP [1]: 98.3% (inactive)
- GFP response vs DMSO [2]: 101% (inactive)
- percent response of DMSO control [3]: 97.9% (inactive)
- GFP response vs DMSO [4]: 89.3% (inactive)
- double positive events [5]: 60.7%
- vesicle binding response [5]: 107% (inactive)
- inhibition [6]: -51.5% (inactive)
- superoxide response (% of plate) [7]: 101% (inactive)
- aptamer binding inhibition [8]: 1% (inactive)
- inhibition [9]: 6.32% (inactive)
- response [10]: -0.06% (inactive)
- binding (% of control) [11]: 98.8% (inactive)
- inhibition [12]: 0.5% (inactive)
- inhibition [13]: -0.6% (inactive)
- inhibition [14]: 0.5% (inactive)
- efflux inhibition (fraction of control) [15]: 0.06 (inactive)
- inhibition [16]: 6% (inactive)
- differentiation response [17]: 1.41% (inactive)

Compound: CC(C)[C@H]1C(=O)N2CCC[C@H]2[C@]2(O)O[C@](NC(=O)[C@@H]3C=C4c5cccc6[nH]cc(c56)C[C@H]4N(C)C3)(C(C)C)C(=O)N12
- percent of DMSO control GFP [1]: 99% (inactive)
- GFP response vs DMSO [2]: 108% (inactive)
- percent response of DMSO control [3]: 102% (inactive)
- GFP response vs DMSO [4]: 123% (inactive)
- double positive events [5]: 59.8%
- vesicle binding response [5]: 192% (inactive)
- superoxide response (% of plate) [7]: 38.3% (active)
- aptamer binding inhibition [8]: 8% (inactive)
- inhibition [9]: 3.83% (inactive)
- response [10]: -7.73% (inactive)
- binding (% of control) [11]: 105% (inactive)
- inhibition [12]: -15.7% (inactive)
- inhibition [13]: -5% (inactive)
- inhibition [14]: -64.2% (inactive)
- efflux inhibition (fraction of control) [15]: 0.25 (inactive)
- inhibition [16]: -96% (inactive)
- differentiation response [17]: -2.03% (inactive)
